# Measured values: paper PMC4336329 (PLoS ONE, 2015)
# Hit rate of the full screen: of about 310,000 compounds, about 14,000 (4.5%) showed an effect of 50% or more. Effects have a minus sign here. This is one part of a sample in which strong results are shown more often than they occur.
# Biological target: human ether-à-go-go-related gene (hERG) potassium channel (human, UniProt Q12809)
# Assay: primary screen, population patch clamp on CHO cells stably expressing hERG; higher = less effect of the substance
# 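Also: peak tail current of the secondary pulse compared with the same well before compound.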
# Sequence of human ether-à-go-go-related gene (hERG) potassium channel (Q12809 whole entry, looked up): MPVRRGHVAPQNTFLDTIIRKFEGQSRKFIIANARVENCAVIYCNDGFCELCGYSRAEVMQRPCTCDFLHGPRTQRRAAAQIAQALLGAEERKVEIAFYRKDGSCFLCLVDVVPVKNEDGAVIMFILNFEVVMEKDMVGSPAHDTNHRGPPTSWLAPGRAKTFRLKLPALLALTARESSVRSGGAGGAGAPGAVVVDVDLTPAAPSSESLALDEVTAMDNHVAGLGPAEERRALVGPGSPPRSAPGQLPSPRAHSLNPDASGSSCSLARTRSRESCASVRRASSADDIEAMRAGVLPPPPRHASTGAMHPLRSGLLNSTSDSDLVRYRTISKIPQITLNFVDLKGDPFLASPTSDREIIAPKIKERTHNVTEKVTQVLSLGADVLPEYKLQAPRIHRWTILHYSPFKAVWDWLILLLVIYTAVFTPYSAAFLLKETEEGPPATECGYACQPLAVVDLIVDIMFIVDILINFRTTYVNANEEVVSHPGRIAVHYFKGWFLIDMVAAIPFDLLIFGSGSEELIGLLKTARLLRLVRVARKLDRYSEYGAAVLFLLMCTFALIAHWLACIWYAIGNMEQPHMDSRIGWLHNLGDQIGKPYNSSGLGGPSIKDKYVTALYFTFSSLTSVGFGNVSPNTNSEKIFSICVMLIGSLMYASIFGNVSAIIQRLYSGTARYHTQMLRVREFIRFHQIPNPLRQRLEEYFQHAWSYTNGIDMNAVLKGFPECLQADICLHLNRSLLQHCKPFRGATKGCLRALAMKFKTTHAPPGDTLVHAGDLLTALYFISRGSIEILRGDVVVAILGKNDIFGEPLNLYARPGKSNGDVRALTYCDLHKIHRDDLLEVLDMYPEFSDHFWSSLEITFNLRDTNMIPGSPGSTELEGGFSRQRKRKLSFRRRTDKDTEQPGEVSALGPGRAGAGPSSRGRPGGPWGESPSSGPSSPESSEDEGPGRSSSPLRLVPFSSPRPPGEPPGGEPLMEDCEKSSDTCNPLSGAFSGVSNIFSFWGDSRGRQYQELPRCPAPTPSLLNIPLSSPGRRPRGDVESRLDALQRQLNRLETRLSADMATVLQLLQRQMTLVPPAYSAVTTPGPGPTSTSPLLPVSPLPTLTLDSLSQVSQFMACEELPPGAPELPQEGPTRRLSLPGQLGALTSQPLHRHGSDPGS
row,SMILES,"hERG current change (%, negative = inhibition) at 10uM [%]"
1,CC(=O)Nc1ccc(S(=O)(=O)N(C)Cc2ccccc2)cc1,-12.7
2,CCN(CC)CCCn1c2c(c(SCC(=O)Nc3nccs3)nc1=O)CCC2,-32
3,CCOC(=O)C1(CCOc2ccccc2)CCN(Cc2ccc(NC(C)=O)cc2)CC1,-79.3
4,O=C(c1ccco1)N1CCN(Cc2nc3ccccc3c(=O)n2-c2ccc(F)cc2)CC1,-18.8
5,Cc1csc(NC(=O)CCCNC(=O)c2ccc(Cl)cc2)n1,-23.6
6,Br.CCCCN1C2=NCCCN2c2ccccc21,-54.5
7,CCN(CC(=O)Nc1c(F)cccc1F)C(=O)COc1ccc2c(c1)CCC2,-2.81
8,Cn1c(NC(=O)C2c3ccccc3Oc3ccccc32)cc(=O)n(C)c1=O,-3.72
9,CCOc1ccc(/C(CCC(=O)O)=N/NC(=S)NC(C)C)cc1,14.1
10,Cc1ccccc1COc1ccc(-c2nn[nH]n2)cc1,13
11,CS(=O)(=O)Nc1cccc(C2=NN(S(C)(=O)=O)C(c3ccc4c(c3)OCO4)C2)c1 (stereo not drawn),-62.3
12,O=C(NN1C(=O)c2cc(Br)ccc2NC1c1ccccc1Cl)c1ccncc1 (stereo not drawn),8.83
13,O=C(NCc1ccco1)c1ccccc1NC(=O)C1CC(=O)N(c2ccc(Cl)cc2)C1 (stereo not drawn),-78.4
14,COC(=O)c1cccc(NC(=S)Nc2ccccc2Cl)c1,-3.48
15,Cn1nnnc1SCC(=O)N1CCN(c2cccc(Cl)c2)CC1,-26.8
16,CCc1ccc(OCC(=O)Nc2ccc(S(=O)(=O)Nc3cc(C)on3)cc2)c(Br)c1,-19.7
17,O=S(=O)(Nc1cc(F)ccc1F)c1cccc2nsnc12,11.6
18,COCCSc1ccccc1C(=O)Nc1ccc([N+](=O)[O-])cc1OC,-39.9
19,O=C(Cc1ccccc1)NC(NC(=O)Cc1ccccc1)c1cccc([N+](=O)[O-])c1,4.27

row,SMILES,"hERG current change (%, negative = inhibition) at 10uM [%]"
1,Cc1ccc2nc(CSc3nnc(Cc4cccs4)n3C3CCCCC3)cc(=O)n2c1,-15.6
2,O=C(NCCN1CCOCC1)c1ccc2c(c1)N(Cc1ccc(Cl)cc1)CCS2,-29.8
3,CC(Sc1nc(-c2ccccc2)cc(C(F)(F)F)n1)C(=O)NCc1ccco1 (stereo not drawn),10.2
4,CC(/C=N/Nc1nnc(C)c(=O)[nH]1)=C\c1ccccc1,-10.5
5,Cc1c(C(=O)NCc2ccccc2)oc2ccc(S(=O)(=O)N3CCCC3)cc12,2.65
6,CCCCCCCCCC[N+](C)(C)CC/C=C1/c2ccccc2Sc2ccc(Cl)cc21.[Br-],-76.6
7,Cc1ccc(S(=O)(=O)N2CCN(Cc3nc4ccccc4n3C)CC2)cc1,-53.5
8,CCOc1ccc(NC(C(=O)Nc2cccc(C(C)=O)c2)c2ccccc2)cc1 (stereo not drawn),-49.7
9,CCn1c(SCc2nc(-c3ccc(Cl)cc3)no2)nnc1-c1ccco1,-62
10,CCOC(=O)c1c(C)[nH]c(C)c1C(=O)COC(=O)C1CCCN1S(=O)(=O)c1ccccc1F (stereo not drawn),-2.63
11,COc1ccc(NC(=O)CCCn2c(=O)oc3ccccc32)cc1Cl,-12.9
12,O=c1n(-c2ccc(Br)cc2)cnn1-c1ncccc1[N+](=O)[O-],-22.1
13,O=C(CSc1ccc(Cl)cc1)N1CCN(c2ncc(C(F)(F)F)cc2Cl)CC1,-26
14,COc1ccccc1CNC(=O)c1ccc(OC(C)C)cc1,17.6
15,COc1ccc(N=C2SC(C(=O)O)CC(=O)N2C)cc1 (stereo not drawn),1.4
16,CC(C)(C)OC(=O)N1CCCN(C(=O)Nc2ccc(OC(F)(F)F)cc2)CC1,-22.6
17,Cc1c(CN2CCC(C(=O)Nc3ccc(Oc4ccccc4)nc3)CC2)cnn1C,-32.8
18,COc1ccc(S(=O)(=O)N2CCOCC2)cc1C(=O)Nc1cc(C)on1,2.19
19,CCOC(=O)c1[nH]cnc1C(=O)Nc1ccc(C)cc1,11.6

row,SMILES,"hERG current change (%, negative = inhibition) at 10uM [%]"
1,CN(C)S(=O)(=O)c1cccc(NC(=O)c2cccc(S(=O)(=O)N3CCCCC3)c2)c1,-27.9
2,Cc1nc(-c2ccccc2)nn1-c1ccc([N+](=O)[O-])cc1,-26.2
3,CCN1C[C@]2(C)CC[C@H](OC)[C@]34C2[C@H](OC(C)=O)[C@@]2(OCO[C@@]25C[C@H](OC)[C@H]2C[C@]3(O)C5[C@H]2OC)[C@@H]14,39.8
4,Cc1nn(-c2ccccc2)c(C)c1/C=N/NC(=O)CSc1nnc(SCc2cccc3ccccc23)s1,6.33
5,CC(C)CNS(=O)(=O)c1cc(C(=O)OCC(=O)N(C)C2CCS(=O)(=O)C2)c(Cl)cc1Cl (stereo not drawn),-13
6,CCc1c(C)nc2c(OC)cccc2c1Cl,-2.25
7,C/C(=N/N1CCN(Cc2cccc3ccccc23)CC1)c1cccnc1,-50.1
8,O=C(COC(=O)CCCC1=NS(=O)(=O)c2ccccc2N1)Nc1ccccc1,24.7
9,CN(C)CC(O)COC(c1ccc(Cl)cc1)c1ccc(Cl)cc1 (stereo not drawn),-75.8
10,N#CC(c1ccc(Cl)cc1)c1ccc2c(C(F)(F)F)cc(C(F)(F)F)nc2n1 (stereo not drawn),6.7
11,COc1ccc(-c2cn(CCC(=O)O)c(-c3ccc(Cl)nc3)n2)cc1,9.6
12,COc1ccccc1Oc1ccc(S(=O)(=O)N2CCCC2)cc1,-77.3
13,NC(=O)CC(NC(=O)c1ccccc1)c1ccc(N2CCN(c3ccccc3)CC2)c([N+](=O)[O-])c1 (stereo not drawn),1.33
14,COc1ccc2ccccc2c1CNCc1ccc(C)cc1.O=C(O)C(=O)O,-69.7
15,Cc1ccc(S(=O)(=O)N2CCOCC2)cc1NC(=O)CSc1nnc(C2CC2)n1C1CC1,-7.36
16,COC(=O)N/N=C/c1cc(Cl)cc(Cl)c1OCc1ccc(F)cc1,3.82
17,O=C(c1ccccc1)c1ccc(OC(=O)N2CCCC2)cc1,-11
18,CSc1nc(NCCCO)c2c3c(sc2n1)CN(C)CC3,-47.4
19,Cc1cccnc1NC(=O)CN1C(=O)NC(C)(c2ccc3ccccc3c2)C1=O (stereo not drawn),-14
